Bioassay records as filed in PubChem.
Hedgehog inh – blocks Sonic Hedgehog signaling; Shh-LIGHT2 Gli-luciferase reporter, 30 h; inhibition, % (no concentration beside the values); 22,000 tested, 2.1% active;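 active = mean inhibition across valid replicates above about 65%, limit read from the data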;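 note: pathway switched on by Shh-conditioned medium diluted 1 in 25 in low serum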
NOMO-1 viab – STK33 inhibitor candidate reducing NOMO-1 cell viability | NOMO-1 AML viability, CellTiter-Glo luminescence, 72 h | 37,000 tested, 7.5% active | inhibition, % (no concentration beside the values); in the data active = inhibition above about 80%
PD-1 reversal – activators reversing PD-1 mediated T-cell inhibition; primary human CD4 T cells, PD-L1 beads, CellTiter-Glo 96 h; 29,000 tested, under 10 active; activation, % (concentration not given with the values); AID 2316; call rule not given here
Of the large screens only hits and unclear results are named; the others gave an inactive call. Hits are enriched below; roughly 7.7% of the tested compounds scored in any of these assays.

COc1ccc(OCC(=O)N2CCN(S(=O)(=O)c3ccc(OC)cc3)CC2)cc1	none (no result: Hedgehog inh)
Cc1ccc(OC(=O)c2ccccc2)c(-n2nc3ccccc3n2)c1	none (no result: Hedgehog inh)
O=C(NCCC(c1ccccc1)c1ccccc1)c1cc2ccccc2c(=O)o1	none
C[C@@H]1CCCCO[C@H](CN(C)Cc2ccc3c(c2)OCO3)[C@@H](C)CN([C@H](C)CO)C(=O)c2cc(NC(=O)Nc3ccc(C(F)(F)F)cc3)ccc2O1	NOMO-1 viab 84 (no result: PD-1 reversal)
Cc1ccc(C(=O)Cn2c(C)csc2=Nc2ccccc2)cc1	none (no result: Hedgehog inh)
C[C@@H]1CCCCO[C@@H](CN(C)Cc2ccc(C(F)(F)F)cc2)[C@@H](C)CN([C@H](C)CO)C(=O)c2cc(NS(=O)(=O)c3ccc(Cl)cc3)ccc2O1	NOMO-1 viab 111
O=C(CC1(O)C(=O)N(Cc2ccccc2)c2ccc(Br)cc21)c1ccco1 (configuration not stated)	NOMO-1 viab 114 (no result: Hedgehog inh)
CCc1cccc(CC)c1NC(=S)Nc1ccc(C)cc1	none
Cc1ccc(-c2cc(C(F)F)n3ncc(C(=O)NCCCN4CCOCC4)c3n2)cc1	none (no result: Hedgehog inh)
C[C@@H]1CN([C@@H](C)CO)C(=O)c2cccc(NC(=O)Nc3ccc(F)cc3)c2O[C@@H]1CN(C)Cc1ccc(C(=O)Nc2ccccc2N)cc1	NOMO-1 viab 140 (no result: Hedgehog inh)
Cc1ccc(Cc2nn3c(C(=O)c4cccs4)nn(-c4ccc(Cl)cc4)c3nc2=O)cc1	Hedgehog inh 67
C[C@@H]1CCCCO[C@@H](CN(C)Cc2ccncc2)[C@@H](C)CN([C@H](C)CO)C(=O)c2cc(NS(=O)(=O)c3ccc(Cl)cc3)ccc2O1	none (no result: Hedgehog inh)
Cc1ccc(-c2ccc(OC(=O)c3ccccc3F)cc2)cc1	none
C[C@@H]1CCCCO[C@H](CN(C)Cc2ccc(C(F)(F)F)cc2)[C@@H](C)CN([C@H](C)CO)C(=O)c2cc(NC(=O)Nc3ccc(F)cc3)ccc2O1	NOMO-1 viab 100 (no result: Hedgehog inh)
COc1ccc(C(NC(C)=O)c2ccc3cccnc3c2O)cc1OC (configuration not stated)	NOMO-1 viab 107 (no result: Hedgehog inh)
C=C1C(=O)O[C@@H]2/C=C(/COC(C)=O)CC/C=C(/CO)CC[C@@H]12	NOMO-1 viab 117
O=C(CSc1nnc(-c2ccncc2)o1)c1ccc2ccccc2c1	none (no result: Hedgehog inh)
C[C@@H]1CCCCO[C@H](CN(C)C(=O)Nc2ccc(C(F)(F)F)cc2)[C@@H](C)CN([C@H](C)CO)C(=O)c2cc(NS(=O)(=O)c3ccc(F)cc3)ccc2O1	none (no result: PD-1 reversal)
Cc1ccc(C(O)(COC(=O)C(C)C)COC(=O)C(C)C)c(O)c1	NOMO-1 viab 117
CC(C)CCCC(C)(O)c1ccc(C(=O)O)cc1O (configuration not stated)	none
COc1ccc(C)cc1NC(=O)CN(C)S(=O)(=O)c1ccccc1	none (no result: Hedgehog inh)
Cc1ccc2c(c1)C(O)(CC(=O)c1ccccc1[N+](=O)[O-])C(=O)N2 (configuration not stated)	none (no result: Hedgehog inh, PD-1 reversal)
C[C@@H]1CCCCO[C@H](CN(C)Cc2ccc(C(F)(F)F)cc2)[C@@H](C)CN([C@H](C)CO)C(=O)c2cc(NC(=O)Nc3ccccc3)ccc2O1	none
C[C@@H]1CN([C@H](C)CO)C(=O)c2cc(NC(=O)Cc3cn(C)c4ccccc34)ccc2O[C@H]1CN(C)Cc1ccc(Cl)c(Cl)c1	NOMO-1 viab inconclusive
C[C@H](CO)N1C[C@H](C)[C@H](CN(C)S(=O)(=O)c2cn(C)cn2)Oc2ccc(NC(=O)Nc3ccc(C(F)(F)F)cc3)cc2CC1=O	NOMO-1 viab 125 (no result: PD-1 reversal)
C[C@@H]1CN([C@H](C)CO)C(=O)c2cccc(NC(=O)Nc3ccc(C(F)(F)F)cc3)c2O[C@H]1CN(C)C(=O)Nc1cccc2ccccc12	NOMO-1 viab 83 (no result: PD-1 reversal)
CC(C)n1c2ccccc2c2nnc(SCC(=O)N3c4ccccc4Sc4ccccc43)nc21	none (no result: Hedgehog inh)
C[C@H](CO)N1C[C@H](C)[C@H](CN(C)Cc2ccc(C(=O)Nc3ccccc3N)cc2)Oc2c(NC(=O)Nc3ccc(C(F)(F)F)cc3)cccc2C1=O	none (no result: Hedgehog inh)
N#Cc1c(NC(=O)Cn2cnc3scc(-c4ccccc4)c3c2=O)sc2c1CCC2	none (no result: Hedgehog inh, PD-1 reversal)
CC1CC2OC(C)(C)OC2C(OC(=O)c2ccccc2)O1 (configuration not stated)	none
Cc1ccccc1-n1nnnc1SCC(=O)Nc1cccc(Cl)c1Cl	none (no result: Hedgehog inh)
O=C(Cc1coc2ccc3ccccc3c12)Nc1cccnc1	none (no result: Hedgehog inh)
COc1ccc(C(NC(=O)c2ccccc2)c2ccc3cccnc3c2O)c(OC)c1 (configuration not stated)	NOMO-1 viab 109 (no result: Hedgehog inh)
C[C@@H]1CCCCO[C@H](CN(C)Cc2ccc(C(F)(F)F)cc2)[C@@H](C)CN([C@H](C)CO)C(=O)c2cc(NS(=O)(=O)c3ccccc3)ccc2O1	NOMO-1 viab 95 (no result: PD-1 reversal)
CCOC(=O)c1c(CN2CCCCC2)n(-c2ccccc2)c2cc(Br)c(OC)cc12	none
C[C@H](CO)N1C[C@H](C)[C@H](CN(C)Cc2ccc(-c3ccccc3)cc2)Oc2c(NC(=O)c3ccncc3)cccc2C1=O	none (no result: PD-1 reversal)
Cc1cc(C(=O)O)ccc1NC(=O)CNC(=O)C1CCCCC1	none (no result: Hedgehog inh)
